Among the data in PubChem BioAssay AID1159506 (National Center for Advancing Translational Sciences (NCATS), 2015) are seed-corrected z-score values, retold here.

In all, about 59,000 sequences were measured (the read-out: median about -0.00055, lowest 2% from about -2 on). The full list was thinned out, with the lowest values kept by preference.

This experiment is described as follows: Identification of proteins required for the processing of the EWS-FLI1 nascent transcript.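 Also: robust z of luciferase light less the median z of siRNAs with the same seed.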 To be noted: TC32 Ewing sarcoma NR0B1-luc vs CMV-luc (EWS-FLI1 target promoter against control promoter), 48 h; screened at 20 nM (by protocol). As for the experimental part: Ewing sarcoma (ES) cells depend on the EWS-FLI1 fusion transcription factor for cell survival. Using an assay of EWS-FLI1 activity and genome-wide siRNA screening we have identified proteins required for the processing of the EWS-FLI1 nascent transcript. Parallel genome-wide siRNA-mediated RNAi screens were conducted in Ewing sarcoma TC32 cell lines expressing a luciferase (luc) reporter protein driven by either the promoter of the EWS-FLI1 target gene NR0B1 (TC32-NR0B1-luc) or the CMV promoter (TC32-CMV-luc). Luciferase activity was assessed 48 hours post siRNA-transfection.
Twenty microl of serum-free media containing Lipofectamine RNAiMax (0.05 microl) was added to wells containing siRNA (0.8 pmol). Lipid and siRNA were allowed to complex for 45 min at ambient temperature before addition of 600 cells in RPMI-1640, 20% FBS to yield final transfection mixtures containing 20 nM siRNA in RPMI-1640, 10% FBS. Luciferase expression was measured using OneGlo (Promega, Madison, WI). The genome-wide screening campaign was conducted using Ambion's human genome library version 4.1 (Ambion, Austin TX). This library targets approximately 21000 human genes, three siRNAs per gene. Each siRNA is arrayed in an individual well of a 384-well plate. Parallel transfections were conducted in TC32-NR0B1-luc and TC32-CMV-luc cell lines and luciferase expression (OneGlo, Promega) was assayed 48 h later on a PerkinElmer Envision 2104 Multilabel plate reader (PerkinElmer, Waltham, MA). Qiagen's AllStars Negative control was incorporated on all screening plates for normalization (16 wells per plate). Qiagen, Germantown, MDsiGL4 was incorporated as a positive transfection control (16 wells per plate) on all plates. […] The raw luciferase data for the NR0B1- and CMV-luc screens were normalized and z-score-MAD transformed using standard methods (Chung et al., 2008). The miRNA-like seed sequence of every siRNA was determined and the median z-score for all siRNA sequences with the same seed sequence was calculated. This z-score was subtracted from the z-score associated with each siRNA with that seed sequence to generate a seed-adjusted z-score value (Z) that was used when the results for the three siRNAs corresponding to each gene were compared (Marine et al., 2012)
Sequence UCCAGCUGAACUGUCACUC against TBX10 returned a seed-corrected z-score of -0.201.
The result for AUCUGGUUCAUUACAGUAG against BSDC1 reads -2.55; that for AACUUCUUCAAGGUAAUUG against PJA1, 0.88; that for UCAUAAGUGACAAGGCUGC against DCTN2, -0.548.
AUUUCUUUCAUAGUCACCG against RASL11B yielded a seed-corrected z-score of -0.122.
On to UUAGUGGUCAUGGGCUUCC against GTF2F1, for which the seed-corrected z-score is -0.176.
In turn, UUUGGGAUCUAUCAAUUUG against HNRNPDL displayed a seed-corrected z-score of 0.695.
In the case of UCAGUAUCCAGGUCAGUGC against LEMD2, the seed-corrected z-score turned out to be 0.794.
The result for UAGACAACAUCAGUGAUCC against RPS8P4 reads 0.47; that for UUAAUCUUCAUCGUAAUAG against ZPLD1, -0.649; that for AUAUAGGAUCUUAUUGUGC against B4GAT1, -0.205.
UAACAGCGAAUUCCAAGGC against ZBTB12 returned a seed-corrected z-score of -2.07.
With ACCUCCAAAAUUUCACUGC against ZSCAN10, the seed-corrected z-score stood at 0.616.
For the sequence UUUUUCGACAGGAAAGUGU against C5orf60, the seed-corrected z-score is 0.245.
The sequence UGCAUUCCGGCUGUGAUCG against LINC00152 had a seed-corrected z-score of -0.804.
Consider UUACUUCAAAACGGUAUCC against ASB17, for which the seed-corrected z-score was -9.19.
The result for AUAAUAUGAUUCCUAAUCC against FAM188A reads 0.685; that for UUCCUGACGAGGUACACUG against GAS2L2, 0.821; that for AUAUCAACAAGCCCAAUUC against KCNB2, -0.883.
The result for AAUGAGGCAGGCAUGUUGG against PNMT reads 1.18; that for UAUGCUCAAAUACCUUUGC against CAT, 0.148; that for UUGGAAAGCAGUGUCUCUG against KRTAP8-1, -0.147.
Then UAUUAUUGUCUGGAACAUC against C12orf57, with 0.301.
AAAGCUGCAACUGCCUCCC against C2orf48 came in with a seed-corrected z-score of -2.61.
The result for UUGUGGGUGGUGAAGAGGC against EPOR reads 0.293; that for UUCGUUAUCAAUGCAGUAG against TUBB4B, -1.5; that for UAUGGGUUCAUCAGGCUCA against SH2D2A, -3.05.
Then UUCUGCAAGCUCACUGUCC against TTC7A, with -0.896.
As to UUUCCUGUAAAUCCCACAG against TSSC1, the seed-corrected z-score is 0.399.
UUGUAAUCAAAGUAGUAGC against PSMD8 displayed a seed-corrected z-score of -5.85.
Then UUCUAGCUCACUGAAGUCC against PYGL, with -0.371.
UAUAGGUCAGGCAACCUUG against ATP11AUN came in with a seed-corrected z-score of -0.763.
For the sequence UUUAUCAUUAGGGCUAGGG against DHRS4L1, the seed-corrected z-score is 0.864.
Then UUUCGUCUCAGCACUGCAC against ANKMY1, with 0.0118; and UGCUGGAUCAGGGAGAUAG against TRPM2, with -2.19; and UCUUGUCUACUAUCACUGC against PRR13, with 1.15.
Then UACAAUACUAUUUCGAAUC against ZNF44, with -0.235.
In turn, UUGGGAGUGAAAACAGAGG against OR8B2 had a seed-corrected z-score of -3.41.
For the sequence UAUAGUUAAAUCCAUCAUC against CALU, the seed-corrected z-score was 0.272.
Then UAAGGUAAUGAUUACCACC against RBKS, with -0.288.
The result for UGAGUUGAACACGUAGCCC against ALPI reads 0.286; that for UUGAGUAAGAGAUGGACCC against ZNF184, -0.444; that for UGUAUUGCAAGGUUAUAAC against ZNF836, 0.433.
Then UUCUCGUUCUGUUAAGUUC against CCDC144B, with 0.479; and AAUCAGUCAGGUAAAUGCC against ENTPD1, with 0.248.
Sequence UAACUGUUCACCGCGUCCA against LINC01530 gave a seed-corrected z-score of -0.696.
The result for AUGUUGCCCACGUCCUUGG against RABIF reads -3.06.
Then UAACGAAUAAUUUCUGCUC against HPGDS, with -0.285; and UCACAGAGCAGAUGGGUUC against PTPN7, with -0.424; and UUCAUUAAGAAGCACCUGG against NDFIP2, with 0.91.
The sequence UCAAUUCCCAGGGUAAAGG against PIGN showed a seed-corrected z-score of -2.84.
In the case of UGACAUUCCAAGGUUGUAG against TAS2R60, the seed-corrected z-score was 0.323.
UUCAUCACCAGCUCUUUCC against CLEC4F displayed a seed-corrected z-score of -0.0692.
Then UAUUUCUCGAUUAUCUUCA against ICA1L, with -1.21.
UCAUUUCUAAGACCGCAUG against HNRNPUL1 gave a seed-corrected z-score of -0.605.
On to UUGGCGUUCAUAAGCCGCC against PTRH1, for which the seed-corrected z-score was 0.961.
The result for AAAUGGUCCAGAAUCCAGC against FOXN2 reads 0.634; that for UACAGAGAAAGGUAGCGGU against GPR3, -2.23; that for UGUUGUACCACUGUCAGAG against PPM1G, -0.406.
For the sequence AAUCGGAUUUUGUUGAGUC against SOWAHC, the seed-corrected z-score was -0.193.
Then UCAGUUUUAGGAUAUAUAC against USP46-AS1, with 0.575.
Then GAUAGUUGUAGGGUGUGGC against NDUFA3P3, with 0.165; and UUAGCUGCAUCCUUGCUGG against CELSR3, with -2.13.
The result for UAGGUGUGCAUCAUAGUAA against C11orf94 reads -0.539; that for UCAGAUUUCAGACCGCCCA against LINC00668, 0.167.
On to UCCUCUUCGAAUGUUGUCG against TSPAN15, for which the seed-corrected z-score was -0.886.
The result for UCCAUGUUGUCGAUCAUCU against RGS9BP reads -2.21; that for AUGUUUUUCAAGUAGCUUC against CDRT4, -1.38.
AAAAGGAUUGCUGAAAUGG against LOC650293 had a seed-corrected z-score of 0.542.
With UCUGUUAGCAGCUGGUUUG against SH3D19, the seed-corrected z-score was -2.01.
The result for AUAGGUCUGAAUGAGCUGC against PLCD3 reads -0.512.
The result for AAGUCUACAAGUGAUCUCU against ATP6V0E2-AS1 reads -2.23; that for UUGAUCACCUCAGAGGCCG against USE1, -1.2; that for UAGGCGAAUACAGUUAGGG against PRDM11, -0.0836.
Then AGUUGUCCAACCAAUAGUC against EDRF1, with -3.95; and UCGGAAUAAAUUGAGCUGC against API5, with -16.5; and UUAGCAUCUGCAGCAUUCU against RBMY2DP, with -0.255.
As for UUCCGAGUUGCAGAGGUCU against SLURP1, the seed-corrected z-score was found to be -0.177.
Regarding UCAAUCACACGUCUUAUGC against TRMT5, the seed-corrected z-score is 0.553.
Take UUCCGGAUCAGAUCAUGGG against FAM118A: the seed-corrected z-score came to -0.123.
Then UUUGAGUCUAGUGGGAUAG against SLC22A10, with 0.479.
UUCCAGCACAUAUCGACUC against TMEM8B yielded a seed-corrected z-score of -2.4.
Then AAACCAAACAAGGAUACCU against C20orf173, with 2.47.
Then UCUCUUAUGCAGCUUGUGG against SPTBN4, with 0.43; and UCAGAGCACAGAUCGGGAC against DUSP2, with 0.227.
